TR-FRET SRC-2 ct: flags TR-FRET format artefacts in PPARgamma SRC-2 recruitment agonist screen | TR-FRET artefact counter-screen; active compounds read high | TR-FRET ratio at 8 µM | actives 0.4% (n = 200,000); in the data active = TR-FRET ratio above about 2000
PPARg SRC2 recr: agonists of SRC-2 recruitment by human PPARgamma. P37231. activation, % at 8 µM. PPARgamma LBD-SRC-2 recruitment, biochemical. actives 0.34% (n = 200,000). AID 1032;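 note: 0% = vehicle and 100% = reference agonist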
PPARg SRC-1 ag: PPARgamma-driven SRC-1 recruitment agonism; P37231; PPARgamma-SRC-1 coactivator recruitment biochemical assay; activation, % at 8 µM; actives 0.41% (n = 200,000); in the data active = activation above about 19%;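 note: 0% = DMSO and 100% = reference agonist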
SRC3 TRFRET art: counter-screen for PPARgamma SRC-3 recruitment agonists: TR-FRET artefact | PPARgamma/SRC-3 format; active compounds read high | TR-FRET ratio at 8 µM | actives 0.39% (n = 99,000); in the data active = TR-FRET ratio above about 2000
SRC1 TRFRET art: counter-screen for PPARgamma SRC-1 recruitment agonists: TR-FRET artefact; TR-FRET detection artefact counter-screen, emission ratio; active compounds read high; TR-FRET ratio at 8 µM; actives 0.34% (n = 99,000); in the data active = TR-FRET ratio above about 2300
PPARg SRC-3 ag: PPARgamma-driven SRC-3 recruitment agonism | P37231 | biochemical PPARgamma/SRC-3 coactivator recruitment assay | activation, % at 8 µM | actives 0.26% (n = 200,000) | AID 731; in the data active = activation above about 23%;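 note: 0% = DMSO and 100% = reference agonist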
PPARg SRC2 ag: confirmation of agonists of SRC-2 recruitment by human PPARgamma; shares compounds with PPARg SRC-3 ag; biochemical SRC-2 recruitment by PPARgamma; activation, % at 8 µM; actives 52% (n = 790);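 note: 0% = vehicle alone and 100% = reference agonist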
PPARg SRC1 conf: confirmation of agonists of SRC-1 recruitment by human PPARgamma; shares compounds with PPARg SRC-3 ag; actives 43% (n = 790); activation, % at 8 µM; AID 1300; PPARgamma–SRC-1 coactivator recruitment biochemical assay; in the data active = activation above about 20%;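 note: 0% = vehicle wells and 100% = reference agonist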
PPARg SRC3 conf: confirmation of agonists of SRC-3 recruitment by human PPARgamma | activation, % at 8 µM | shares compounds with PPARg SRC-3 ag | actives 29% (n = 790) | biochemical PPARgamma-SRC-3 coactivator recruitment, agonist mode | AID 1301; in the data active = activation above about 24%;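 note: 0% = vehicle wells and 100% = reference agonist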
Active calls of the source: *; . = no result shown. A selection: hits, their analogues and other compounds. The true share with any hit is near 0.84%. Cut-off read from the data, not from the text of the source, unless noted: active = activation above about 22%; inactive = the rest.

SMILES	TR-FRET SRC-2 ct	PPARg SRC2 recr	PPARg SRC-1 ag	SRC3 TRFRET art	SRC1 TRFRET art	PPARg SRC-3 ag	PPARg SRC2 ag	PPARg SRC1 conf	PPARg SRC3 conf
CCOc1ccc(C(=O)NC(=S)Nc2cccc(NC(=O)c3ccco3)c2)cc1[N+](=O)[O-]	1442	1.8	3.7	1600	1794	4.8	.	.	.
Cc1cc2cc(CNC(=O)c3cc4ccccc4o3)ccc2n1C	2988*	18.1	21.5*	.	.	31.5*	41.3*	31.8*	23.1
CCn1c(=O)cc(SCC(=O)NCc2ccco2)c2ccccc21	1824	32.8*	22.4*	.	.	30.2*	27.2*	18.2	15.9
COc1ccc(-c2csc(NNC3=NCCCCC3)n2)cc1	1429	6.6	2.6	1498	1628	5.5	.	.	.
COc1cccc(C2C3=C(Nc4[nH]n(-c5ccccc5)c(=O)c42)c2ccccc2C3=O)c1 (configuration not stated)	1497	15.2	21.8*	1497	1698	33.4*	54.5*	54.4*	56.0*
Cc1ccc(Sc2c(O)c3ccccc3n(C)c2=O)cc1	2048*	25.6*	24.1*	2226*	2302	15.7	21.9*	13.0	13.5
C=CCn1c(NCc2cc(C)ccc2O)nc2ccccc21	1758	18.7	7.8	.	.	3.1	.	.	.
CC(=O)c1cnc(-c2ccccn2)s1	1664	-2.1	4.0	1464	1816	2.3	.	.	.
O=C(Nc1ccc2c(c1)OCO2)N1CCCC1	1508	-3.6	-7.0	1742	2002	4.3	.	.	.
O=C(NC1CCCC1)C1CCN(c2cnccn2)CC1	1505	1.5	-8.4	1635	1688	-1.3	.	.	.
CCn1c2c(c3cc(Br)ccc31)CCC/C2=N\O	2351*	39.5*	34.1*	.	.	61.2*	45.4*	30.1*	28.9*
Cc1nc2ccc3nc(NC(=O)c4ccco4)sc3c2s1	1749	10.8	23.4*	.	.	18.8	7.7	5.7	5.0
CC(=O)Nc1ccc(N/C=C/C(=O)c2ccco2)cc1	1573	4.7	2.7	.	.	-2.1	.	.	.
NS(=O)(=O)c1ccc(CNC(=S)Nc2ccc(F)c(Cl)c2)cc1	1378	4.7	1.8	1772	1672	-0.8	.	.	.
COC(=O)CNc1n[nH]c(=S)[nH]c1=O	4234*	120.7*	99.8*	.	.	156.0*	118.7*	86.2*	82.2*
CSc1ccccc1C(=O)N1CCN(c2ncccn2)CC1	1733	10.6	5.8	1603	1864	2.0	.	.	.
c1csc(CNc2ccc3c(c2)OCCO3)c1	1372	12.5	-2.8	1463	1796	3.5	.	.	.
Nc1ccc2c(c1)C(=O)C(=O)c1ccccc1-2	1964	32.1*	22.4*	.	.	28.7*	20.2	22.8*	11.6
CCn1c(CNC(=O)Cc2ccc(OC)cc2)nnc1SCCOc1ccccc1	1574	-2.1	3.0	.	.	0.6	.	.	.
CC(=O)N1N=C(c2ccc(Br)cc2)CC1c1cn(C)c2ccccc12 (configuration not stated)	2079*	28.3*	24.1*	2275*	2488*	20.4	36.0*	34.5*	23.8
COC(=O)Cn1c(=NC(=O)c2nc3ccccc3s2)sc2cc(S(C)(=O)=O)ccc21	1354	-0.9	-9.0	1429	1549	-1.7	.	.	.
CCn1c(=S)ccc2ccc(OC)cc21	2084*	39.3*	20.7*	.	.	40.2*	8.9	4.1	5.8
COc1ccccc1CNC(=O)c1ccc(N2CCOCC2)c([N+](=O)[O-])c1	1413	-6.2	-3.7	1360	1702	-2.5	.	.	.
COc1cccc(OC)c1C(=O)Nc1nnc(-c2cccs2)s1	1921	28.4*	30.8*	2204*	2546*	16.2	27.2*	21.5*	20.3
